These results are taken from PubChem BioAssay (NCI).

The structures appear in SMILES notation. The panel holds about 83,000 compounds, 20% with a hit somewhere; the sample as a whole holds those more often.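 Single-concentration screen, 48 h exposure, 96-well plates. Endpoint: percent growth. Below 10 = active.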 Unmarked numbers belong to inactive results. Active and inactive are the calls of the source.

This test has as its system HL-60(TB) leukemia. Nature of the test: NCI-60 one-dose screen, 48 h (100 = growth as untreated, 0 = no growth, -100 = all killed). To be noted: 10 µM unless noted.

For the compound `C=C1C(=O)O[C@H]2[C@H]1CC/C(COC(=O)CCCCCCCC(=O)OC/C1=C/CC[C@@]3(C)O[C@H]3[C@H]3OC(=O)C(=C)[C@@H]3CC1)=C\CC[C@@]1(C)O[C@@H]21`, the growth is -18.3% (active).
The value for `CC1CCC2C(C)(C)C3CC12CC1OC13C` (stereo unspecified) was 125%; that for `Cc1cc2c(cc1[N+](=O)[O-])NC(CNC(C)C)CC2` (stereo unspecified) was 90.9%; that for `Cc1nn(-c2ccccc2)c2nc3nc4c(c(N)c3c(-c3ccc(Cl)cc3)c12)CCC4` was 102%.
To `CC(=O)Nc1cc2c3c(cccc3c1)-c1ccccc1-2` belongs 0.506% (active).
The value for `NC(N)=NC(N)=Nc1ccccc1-c1ccccc1` was 108%.
On to `O=C(CCCCNC(=O)c1nc(-c2ccccc2)n(-c2ccccc2)n1)NO`, for which the growth is 97%.
The value for `COc1cccc(/C=C/C(=O)c2cc3c(N)c(C(=O)Nc4cccc(Cl)c4C)sc3nc2C)c1` was 0.771% (active).
Consider `Clc1cc(Cl)cc(Nc2ccc3cc(OCCCN4CCOCC4)ccc3n2)c1`, for which the growth was 26.7%.
For the compound `C=C(C)CCCC(C)CC#N` (stereo unspecified), the growth was 108%.
Turning to `OC(Cc1cc(CC(O)(C(F)(F)F)C(F)(F)F)nc(CC(O)(C(F)(F)F)C(F)(F)F)c1)(C(F)(F)F)C(F)(F)F`, the growth is -24.5% (active).
As for `COc1cc(/C=N/NC(=O)c2cnn3c2NC(c2ccccc2)C3)ccc1OCc1ccccc1` (stereo unspecified), the growth is -0.0884% (active).
The value for `Cc1cc(C)c2c(n1)sc1c(Nc3ccc(Cl)cc3)ncnc12` was -19.1% (active).
To `COc1ccc(/C=C/C(c2cc(OC)c(OC)c(OC)c2)n2cncn2)cc1O` (stereo unspecified) belongs -36.3% (active).
To `O=C(O)C(O)C(O)C(=O)O.[NH-]C1CCCCC1[NH-].[Pt+2]` (stereo unspecified) belongs 104%; to `Nc1ccc(Br)cc1C(F)(F)F`, 90.2%; to `COc1cc(/C=C\c2cc(OC)c(OC)c(OC)c2)cc(NC(=O)/C=C/c2cc(OC)c(OC)c(OC)c2)c1OC`, -6.4% (active).
For `CCOC(=O)[C@@H]1CSC(CC)=C(C(=O)O)N1`, the growth is -17.3% (active).
The value for `CC(=O)OC[C@]12CC[C@H]3[C@@H](C[C@H]4O[C@]45CC=CC(=O)[C@]35C)[C@]1(O)CC[C@@]2(O)[C@@](C)(O)C1CC(C)=C(C)C(=O)O1` (stereo partly specified) was -11.8% (active); that for `COC(=O)c1c2c(c(C)[n+]([O-])c1C)C(=O)C(NCc1ccc(Br)cc1)=CC2=O` was -19.9% (active); that for `C/C(=C\c1cnc(C)s1)[C@@H]1C[C@@H]2O[C@@H]2CCC[C@H](C)[C@H](O)[C@@H](C)C(=O)C(C)(C)[C@@H](O)CC(=O)O1` was 0.639% (active).
To `O=C(/C=C\c1ccccc1)N1c2ccccc2CC1c1c[nH]c2ccccc12` (stereo unspecified) belongs 73.5%; to `O=C(COc1cccc(/C=C2\CSc3ccc(Cl)cc3C2=O)c1)c1ccc(Cl)cc1`, 79.2%.
To `CN1CCC(COc2cnc(-c3cccc(Cn4nc(-c5cccc(C#N)c5)ccc4=O)c3)nc2)CC1` belongs 95.3%; to `COc1cc(/C=C2\C(=O)N(CCOc3cc(O)c4c(=O)cc(-c5ccccc5)oc4c3)c3ccccc32)cc(OC)c1O`, -9.06% (active); to `Clc1ccc(COc2ccc(Nc3ncnc4onc(-c5ccccc5)c34)cc2)cc1`, 98.8%.
On to `COc1ccc(S(=O)(=O)Nc2cc(Sc3cccc4cccnc34)c(O)c3ccccc23)cc1`, for which the growth was -18.8% (active).
Take `Cc1ccc(Cc2cnc(NC(=O)/C=C/c3ccc(C)o3)s2)cc1`: the growth is -33% (active).
To `CC1(C)CC[C@]2(C(=O)N3CCOCC3)CC[C@]3(C)C(=CC[C@@H]4[C@@]5(C)C/C(=C/c6ccncc6)C(=O)C(C)(C)[C@@H]5CC[C@]43C)[C@@H]2C1` belongs -37.6% (active); to `COc1ccccc1/C=N\Nc1ccc([N+](=O)[O-])cn1`, 89.5%.
To `OC(c1cc2c(Cl)cc(Cl)cc2c2cc(C(F)(F)F)ccc12)C1CCCCN1` (stereo unspecified) belongs -39.1% (active).
The value for `C/C(=C(/c1ccccc1)c1ccc(OCC(O)CN2CCOCC2)cc1)c1ccccc1` (stereo unspecified) was 60.7%; that for `Clc1ccc2c(c1)N(c1ncnc3ccc(-c4cnc5[nH]ccc5c4)cc13)CC2` was 16.3%.
In the case of `Cn1c(=O)c2[nH]c(C(O)C(O)C(O)C(O)CO)nc2n(C)c1=O` (stereo unspecified), the growth was 100%.
The value for `CCCCn1c(-c2ccc(O)cc2)cn2c3c(=O)[nH]c(=O)n(C)c3nc12` was 48.9%; that for `OCCNc1nc(Nc2ccc(Cl)c(Cl)c2)nc2ccccc12` was 44.4%.
